Several values for one entry are separate records, joined by “and”; a condition that tells them apart may be missing. Identical values can stand only once. A number with no mark means an inactive call. Records with an inconclusive call do not appear. Activity calls are given as the source filed them. Unless noted, calls come from the whole dose curve; as a rule, active = well fitted curve in the direction sought with a large enough effect; inconclusive = small, poorly fitted or top-dose-only effect, or another doubt; inactive = no such curve, though single readings can be large; an effect the other way counts as inactive or inconclusive.

From PubChem BioAssay (NCATS) come the findings set out here.

Test [1] has as its system HeLa. In words: Primary qHTS to identify gynecologic anti-cancer compounds using libraries of approved drugs and bioactive compounds (AID 1345084). Note: nearly all actives have a fitted effect of over 55% in size. Note: potency is the fitted concentration of half-maximal effect. Conditions: Gynecologic cancer cell panel viability, ATPlite luminescence, 48 h; series mostly up to 57.5 µM. Put shortly:
(§1)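 Five-concentration response, 48 h; readout is ATP-driven luciferase luminescence.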

The test system of test [2] is Hek293T. The description is as above. Conditions: Gynecologic cancer cell panel viability, ATPlite luminescence, 48 h, control line for the selectivity index; series mostly up to 57.5 µM. The procedure, abridged:
as §1

Test [3] concerns JEG-3. The test is described as above. Particulars: Gynecologic cancer cell panel viability, ATPlite luminescence, 48 h; series mostly up to 57.5 µM. Put shortly: as §1
In test [4] the test system is OV90. The test is described as above. Particulars: Gynecologic cancer cell panel viability, ATPlite luminescence, 48 h; series mostly up to 57.5 µM. The procedure, abridged:
as §1

In test [5] the test system is SKOV3. Described as above. Particulars: Gynecologic cancer cell panel viability, ATPlite luminescence, 48 h; series mostly up to 57.5 µM. Put shortly:
as §1

In test [6] the test system is Tov-21-G. The description is as above. Particulars: Gynecologic cancer cell panel viability, ATPlite luminescence, 48 h; series mostly up to 57.5 µM. The procedure, abridged:
as §1

For test [7], the system named is Tov112D. The description is as above. Conditions: Gynecologic cancer cell panel viability, ATPlite luminescence, 48 h; series mostly up to 57.5 µM. The procedure, abridged: as §1
A short description of test [8]: Drug repurposing screens with cells derived from glioblastoma tumor samples (AID 1345199). For activity, negative = cell killing: % is set by controls: 0 for no effect and ±100 for the full control effect. Note: nearly all actives have a fitted effect of over 40% in size. Note: potency is the fitted concentration of half-maximal effect. Conditions: GBM patient neurospheres viability, ATP luminescence, 48 h. The procedure, abridged:
(§2)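 Primary testing used CD133+ neurospheres from four GBM patients, seven concentrations, 48 h exposure and ATP-based viability; confirmation added three slower-growing patient lines.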

Test [9] relates to PA-1. In words: Primary qHTS to identify gynecologic anti-cancer compounds using libraries of approved drugs and bioactive compounds (AID 1345084). Note: nearly all actives have a fitted effect of over 55% in size. Note: potency is the fitted concentration of half-maximal effect. Particulars: Gynecologic cancer cell panel viability, ATPlite luminescence, 48 h; series mostly up to 57.5 µM. Put shortly:
as §1

Test [10] concerns CASKI. The description is as above. Conditions: Gynecologic cancer cell panel viability, ATPlite luminescence, 48 h; series mostly up to 57.5 µM. The procedure, abridged:
as §1

The subject of test [11] is Es-2. Described as above. Particulars: Gynecologic cancer cell panel viability, ATPlite luminescence, 48 h; series mostly up to 57.5 µM. The procedure, abridged:
as §1

The subject of test [12] is astro. In words: Drug repurposing screens with cells derived from glioblastoma tumor samples (AID 1345199). For activity, negative = cell killing: % is set by controls: 0 for no effect and ±100 for the full control effect. Note: nearly all actives have a fitted effect of over 40% in size. Note: potency is the fitted concentration of half-maximal effect. Particulars: viability, ATP luminescence, 48 h; series mostly up to 45.9 µM. Put shortly:
as §2

For test [13], the target named is Nuclear receptor subfamily 1 group I member 2 (Rattus norvegicus) (UniProt Q9R1A7). As to the kind of experiment: qHTS assay for small molecule activators of the rat pregnane X receptor (rPXR) signaling pathway (AID 651751; call rule not given here; note: 0% is about no effect). Conditions: rPXR reporter cells, luciferase (One-Glo), 24 h.
Test [14] can be described thus: qHTS assay for small molecule activators of the human pregnane X receptor (PXR) signaling pathway (AID 720659; call rule not given here; note: 0% is about no effect).
Where [15] appears, read: at 46.1 µM (top of the series), tumour line C.
Where [16] appears, read: at 45.9 µM (top of the series), tumour line B.
The mark [17] stands for this setting: at 45.9 µM (top of the series), tumour line D.
The mark [18] stands for this setting: at 46 µM (top of the series), tumour line A.

Chain of Nuclear receptor subfamily 1 group I member 2 (Rattus norvegicus) (Q9R1A7 whole entry, looked up): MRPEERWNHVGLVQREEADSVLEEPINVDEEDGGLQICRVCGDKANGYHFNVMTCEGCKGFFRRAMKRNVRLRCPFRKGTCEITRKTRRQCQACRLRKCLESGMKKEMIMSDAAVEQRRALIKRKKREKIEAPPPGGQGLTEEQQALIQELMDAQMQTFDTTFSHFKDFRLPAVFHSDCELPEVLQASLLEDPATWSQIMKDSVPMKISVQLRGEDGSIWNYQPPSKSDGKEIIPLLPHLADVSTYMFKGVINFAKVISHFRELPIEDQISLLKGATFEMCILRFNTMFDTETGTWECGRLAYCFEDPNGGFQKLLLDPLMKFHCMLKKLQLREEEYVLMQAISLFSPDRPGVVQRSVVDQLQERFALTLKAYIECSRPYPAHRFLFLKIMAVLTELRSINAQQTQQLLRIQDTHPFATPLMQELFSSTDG

Regarding `CNCCCC12CCC(c3ccccc31)c1ccccc12`, the Potency result in test [1], in [2], in test [3], in test [6] and in test [7] was “inactive” throughout. Also, the Potency in test [4] is 17.8 µM (active); in test [5], 11.2 µM (active); in test [8] (tumour line A), 7.94 µM (active); in test [8] (tumour line B) it was 17.8 µM (active); in [8] (tumour line D), 22.4 µM (active). The activity, negative = cell killing in [8] (setting [15]) was 31.2%.

For the compound `CN(C)CCCN1c2ccccc2CCc2ccc(Cl)cc21`, the Potency entry in test [1], in [3], in test [9] and in test [6] was “inactive” throughout. Moreover, the activity, negative = cell killing in test [8] (setting [15]) is -8.66%. Besides, the Potency in test [8] (tumour line A) is 5.01 µM (active); in test [8] (tumour line B) it was 20 µM (active); in test [8] (tumour line D), 12.6 µM (active).

Regarding `N[C@@H](Cc1c[nH]c2ccc(O)cc12)C(=O)O`, the Potency result in test [10], in [11], in test [1], in test [2], in [3] and in test [9] was “inactive” each time. For the same compound, the Potency entry in test [5], in test [6], in test [7] and in [12] was “inactive” in each case. For the same compound, the activity, negative = cell killing in test [8] (setting [16]) is -15.2%; in test [8] (setting [17]), -5.01%; in [8] (setting [18]), -33.5%; in test [8] (setting [15]), -4.77%. Moreover, the max response in [13] is 2.83%. For the same compound, the compound was called inactive in test [14].

On to `O=C(CCCN1CCC(O)(c2ccc(Cl)cc2)CC1)c1ccc(F)cc1`, for which the Potency entry in test [10], in [11], in test [1], in test [2], in test [3] and in test [7] was “inactive” in each case. For the same compound, the activity, negative = cell killing in test [8] (setting [15]) is -10.7%. The Potency in [8] (tumour line A) is 11.2 µM (active); in test [8] (tumour line D) it was 15.8 µM (active).

Take `CC[C@@]1(O)C(=O)OCc2c1cc1n(c2=O)Cc2cc3c(CN(C)C)c(O)ccc3nc2-1`: the Potency is 1.26 µM (active) and 4.47 µM (active) in test [10]; 2 µM (active) in test [11]; 8.91 µM (active) in test [2]; 447 nM (active) and 1.58 µM (active) in [9]; 14.1 µM (active) in test [5]; 31.6 µM (active) in [6]. Further, the Potency in [7] was 316 nM (active) and 1.41 µM (active); in test [8] (tumour line A), 0.891 µM (active); in [8] (tumour line D), 3.55 µM (active); in [12] it was 17.8 µM (active). The Potency result in test [1] is “inactive”. Also, the activity, negative = cell killing in test [8] (setting [15]) is -20.9%.

With `COc1ccccc1N1CCN(CC(O)COc2cccc3ccccc23)CC1` (stereo unspecified), the Potency in test [10] was 14.1 µM (active); in [11], 25.1 µM (active); in [2], 31.6 µM (active); in test [9], 3.55 µM (active); in test [5] it was 1.78 µM (active); in test [8] (tumour line A) it was 12.6 µM (active). For the same compound, the activity, negative = cell killing in [8] (setting [15]) was -13.1%. Besides, the Potency result in test [12] was “inactive”.

`Cc1cn([C@H]2C[C@H](N=[N+]=[N-])[C@@H](CO)O2)c(=O)[nH]c1=O`: the Potency result in [11], in test [1], in test [2], in [3], in test [4] and in test [5] was “inactive” in each case. Also, the Potency result in [6], in test [7] and in test [12] was “inactive” in each case. In addition, the activity, negative = cell killing in test [8] (setting [16]) was -5.14% and -10.6%; in test [8] (setting [17]) it was -11% and -22.6%; in [8] (setting [15]) it was -8.55% and -21.3%. In addition, the max response in [13] is -4.33% and 1.62%.

Regarding `COc1cc2c(c(OC)c1OC)-c1ccc(OC)c(=O)cc1[C@@H](NC(C)=O)CC2`, in [4], the Potency was 0.282 µM (active).

On to `CC#C[C@]1(O)CC[C@H]2[C@@H]3CCC4=CC(=O)CCC4=C3[C@@H](c3ccc(N(C)C)cc3)C[C@@]21C`, for which the Potency result in [10], in [11], in test [2], in test [3], in test [4] and in test [9] was “inactive” each time. The Potency result in test [5], in [6] and in test [7] was “inactive” throughout. Also, in test [14], the result was inactive.

Regarding `CN(Cc1cnc2nc(N)nc(N)c2n1)c1ccc(C(=O)N[C@@H](CCC(=O)O)C(=O)O)cc1`, the Potency in [1] was 0.199 µM (active); in [2], 0.158 µM (active); in [3], 0.316 µM (active); in test [6], 0.1 µM (active). Besides, the Potency entry in [5] and in [12] was “inactive” each time. Further, the activity, negative = cell killing in [8] (setting [16]) is 5.57%; in [8] (setting [17]), 3.85%; in test [8] (setting [18]) it was 1.95%; in test [8] (setting [15]), -0.888%. For the same compound, the max response in [13] is -4.55%. In addition, the call in [14] was inactive.

As to `CN(C)CCC=C1c2ccccc2C=Cc2ccccc21`, the Potency result in test [10], in test [1], in test [2], in [3], in [9] and in test [6] was “inactive” in each case. In addition, the Potency entry in test [12] was “inactive”. The activity, negative = cell killing in test [8] (setting [15]) was 15.9%. Further, in test [8] (tumour line A), the Potency is 14.1 µM (active).

On to `O=c1c(-c2ccc(O)cc2)coc2cc(O)cc(O)c12`, for which the Potency result in [11], in [2] and in test [4] was “inactive” throughout. Besides, the values for the Potency in test [6] and in test [12] were 3.98 µM (active) and 10 µM (active), respectively. In [8] (setting [15]), the activity, negative = cell killing is -25.8%. In addition, the max response in test [13] was -0.208% and 4.35%.
